Assay outcomes deposited in PubChem by NMMLSC.
Myeloid diff 2: promotes myeloid progenitor differentiation | calls only at 10 µM | 360,000 compounds, 1% hits | ER-HoxA9 myeloid progenitors, lysozyme-GFP differentiation, flow cytometry;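 active = normalized GFP-positive differentiation at or above the plate's own cutoff, the solvent-only control mean plus 3 SD; inconclusive = no clear call, values can overlap the other calls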;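 also: cells exposed to compound for four days before flow analysis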
Exocytosis inh: lytic granule exocytosis inhibition | TALL-104 LAMP-1 surface exposure, flow cytometry; cells stimulated with thapsigargin and PMA | inhibition, % at 10 µM | AID 651702 | 360,000 compounds, 0.66% hits;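 active = inhibition above about 55%, limit read from the data; inconclusive = no clear call, values can overlap the other calls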
ABCB6 inh 2: human ABCB6 transporter inhibition; fluorescence ratio to DMSO, % at 10 µM; 360,000 compounds, 0.19% hits; K562-ABCB6 porphyrin accumulation, flow cytometry, 1 h; active compounds read low; AID 602162; Q9NP58;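 active = fluorescence ratio to DMSO below 75%, the collection mean minus 3 SD; inconclusive = too few cells collected in the well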;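 also: signal is porphyrin accumulated inside mitochondria; 100% equals median channel fluorescence of DMSO control wells; lower ratio means ABCB6 inhibition with less porphyrin fluorescence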
Target sequence (Q9NP58 whole entry, looked up): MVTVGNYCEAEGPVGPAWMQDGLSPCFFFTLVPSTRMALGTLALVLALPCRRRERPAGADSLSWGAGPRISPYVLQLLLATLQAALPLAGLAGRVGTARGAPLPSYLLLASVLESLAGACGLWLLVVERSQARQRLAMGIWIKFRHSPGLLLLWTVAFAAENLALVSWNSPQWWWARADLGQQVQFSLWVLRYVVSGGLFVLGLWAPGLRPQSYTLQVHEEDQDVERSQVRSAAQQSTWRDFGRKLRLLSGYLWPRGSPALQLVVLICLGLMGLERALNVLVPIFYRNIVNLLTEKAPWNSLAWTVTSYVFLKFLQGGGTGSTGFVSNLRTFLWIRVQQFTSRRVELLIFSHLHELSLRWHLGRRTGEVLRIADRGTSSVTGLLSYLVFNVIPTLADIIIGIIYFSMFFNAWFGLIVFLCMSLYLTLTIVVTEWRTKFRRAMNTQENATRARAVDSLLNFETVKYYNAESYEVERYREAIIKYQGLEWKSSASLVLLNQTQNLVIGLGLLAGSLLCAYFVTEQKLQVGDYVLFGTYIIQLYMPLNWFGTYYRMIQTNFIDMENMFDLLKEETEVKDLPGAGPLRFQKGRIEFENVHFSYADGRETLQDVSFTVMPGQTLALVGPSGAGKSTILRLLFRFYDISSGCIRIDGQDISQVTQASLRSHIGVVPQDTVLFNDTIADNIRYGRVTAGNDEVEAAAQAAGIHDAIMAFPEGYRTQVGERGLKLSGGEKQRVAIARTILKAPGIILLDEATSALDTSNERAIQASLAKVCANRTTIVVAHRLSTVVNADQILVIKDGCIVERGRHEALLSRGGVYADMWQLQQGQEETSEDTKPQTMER
Exocytosis CP01: blocks lytic granule exocytosis; 1,500 compounds, 11% hits; shares compounds with Exocytosis inh; inhibition, % at 10 µM; TALL-104 cells, LAMP-1 externalization, flow cytometry; stimulated with PMA plus thapsigargin; AID 651954; in the data active = inhibition above about 60%;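 also: 0% = stimulated vehicle wells and 100% = unstimulated wells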
The depositor's hits bear a star; i = inactive; u = inconclusive; x = no result given; + = active, no number. This is a sample that favours compounds with a hit; in the whole collection about 1.8% have one here.

SMILES	Myeloid diff 2	Exocytosis inh	ABCB6 inh 2	Exocytosis CP01
CCCCC[C@H](C)N1C[C@H](COCc2ccccc2)Oc2cc(N3CC[C@H](N(C)C)C3)ccc2S1(=O)=O	i	53	95	x
COc1ccc(C(=O)Nc2cccc(-c3ccc4nncn4n3)c2)cc1	i	3	95	x
O=C(COc1ccc(Br)cc1CNCCc1ccccc1)NCc1ccccc1	i	67*	85	-2
CN(C)CCNC(=O)c1cccc(-c2cnc3c(NC=O)cc(-c4ccc(F)cc4)cn23)c1	i	-4	100	x
CC(C)(C)c1ccc(C(=O)NCc2nnc(SCC(=O)N3CCCC3)o2)cc1	i	0	98	x
CCN(Cc1nc2cc(Cl)ccc2c(=O)[nH]1)C(=O)c1cccc(OCc2c(C)noc2C)c1	i	38	99	x
CN(Cc1cccs1)c1nc(-c2cccnc2)nc2ccccc12	i	84*	85	21
Cc1cccc(C(=O)NC(C(=O)Nc2cccc(S(=O)(=O)N3CCCC3)c2)C(C)C)c1 (stereo unspecified)	i	9	97	x
Cc1ccc(C(=O)N/C(=C\c2ccc(-c3cccc([N+](=O)[O-])c3)o2)C(=O)NCCCN(C)C)cc1	i	1	100	x
COc1ccccc1NS(=O)(=O)c1ccc(C(=O)NCC(c2cccs2)N2CCOCC2)cc1 (stereo unspecified)	i	-1	99	x
CCOC(=O)c1[nH]c2ccccc2c1NC(=O)NC(C)C	i	-4	93	x
C[C@@H]1C(=O)N(c2ccccc2)[C@@H]1c1ccncc1	i	-4	110	x
O=C(NCC(c1ccco1)N1CCCCC1)c1ccc(S(=O)(=O)Nc2ccccc2)cc1 (stereo unspecified)	i	-7	97	x
COCc1[nH]nc2c1C(c1c(F)cccc1Cl)C(C#N)=C(N)O2 (stereo unspecified)	i	0	91	x
O=C(Nc1ccc(-c2cn3ccccc3n2)cc1)c1cccs1	i	72*	100	48
CCOC(=O)CCSc1nc(C(C)(C)C)cc(C(F)(F)F)c1C#N	i	1	88	x
O=C(NCc1cccnc1)c1cc(C2CCCCN2C(=O)c2ccccc2)on1 (stereo unspecified)	i	-4	91	x
NS(=O)(=O)c1ccc2nc(NC(=O)Nc3ccc(F)cc3)sc2c1	u	1	97	x
Cc1nc(NC(=O)CSC2=NCCS2)sc1C(=O)N(C)C	i	0	96	x
Cc1ccccc1NC(=O)c1nc(S(C)(=O)=O)ncc1Cl	u	79*	105	28
CCOC(=O)c1nc(S(C)(=O)=O)ncc1Cl	i	38	96	x
Fc1cccc(Cc2c(-c3ccco3)nc3ccc(Cl)cn23)c1	i	58*	105	-11
O=C1CCN(S(=O)(=O)c2ccccc2)CCN1CCOCc1ccccc1	i	16	109	x
CCCN1/C(=C2/SC(=S)N(CC)C2=O)C=Cc2ccccc21	i	3	95	x
Cc1ccc(Nc2ncnc(Cl)c2N)cc1	i	2	97	x
SMILES	Myeloid diff 2	Exocytosis inh	ABCB6 inh 2	Exocytosis CP01
COCOCCn1cc(CN2CCS(=O)(=O)N(Cc3ccc(-c4ccc(OC)c(OC)c4)cc3)C(C)C2=O)nn1 (stereo unspecified)	i	-4	97	x
c1ccc(C(NCCNC(c2ccccc2)c2ccccc2)c2ccccc2)cc1	i	80*	101	3
c1ccc(-c2nc(NC3CCCC3)c3ccccc3n2)cc1	i	57*	100	-5
COc1ccc(NS(=O)(=O)c2ccc3[nH]c(=O)[nH]c3c2)cc1	i	-7	99	x
CC(C)(CNC(=O)c1ccccc1NS(C)(=O)=O)N1CCCCC1	i	-5	97	x
CC(C)(C)C1CCC(=O)N(CCOc2ccccc2)CC1 (stereo unspecified)	i	67*	100	-13
Nc1c(C(=O)c2ccccc2)sc2nsc(SCCN3CCCC3)c12	+	64*	165	-4
CCOC(=O)C1=C(C)N(c2ccccc2)C(=O)C1	i	100*	98	-14
CSC1=NC(C)(C)C=C(/C=C/c2ccc(Cl)cc2Cl)N1	+	75*	104	27
N#Cc1nc(COc2ccccc2Cl)oc1NCc1ccco1	i	56*	87	-8
O=[N+]([O-])c1ccc2nc(/C=C/c3ccc(Cl)cc3)[nH]c2c1	i	91*	95	88*
Cc1ccc(NS(=O)(=O)c2coc(C(N)=O)c2)cc1F	i	3	98	x
Cc1cc(/C=N/n2cnnc2)c(C)n1-c1ccc(OCc2ccc(Cl)cc2Cl)cc1	i	0	88	x
COc1ccc(C(=O)Nc2ccc(Cl)cc2C(=O)NCc2ccco2)cc1OC	i	60*	103	44
O=C(Nc1ccc([N+](=O)[O-])cc1)N1CCc2ccccc2C1	i	85*	94	-12
Cc1oc(-c2ccc(Cl)cc2)nc1CS(=O)CC(=O)NCCN1CCCC1 (stereo unspecified)	i	56*	92	-11
Cc1ccc2c(=O)n3c(nc2c1)C(C)NC(=O)c1cccnc1-3 (stereo unspecified)	i	2	106	x
CCOC(=O)C1(C)CCCN(C(=O)c2ccc(OC)c(OC)c2)C1 (stereo unspecified)	i	-1	123	x
Cc1ccc(NC(=O)CSc2nnc3ccccn23)cc1S(=O)(=O)N1CCOCC1	i	81*	100	-4
CC(C)CN(C(=O)COC(=O)c1ccc2c(c1)OCO2)c1c(N)n(Cc2ccccc2)c(=O)[nH]c1=O	i	-10	103	x
CCOc1ccc(S(=O)(=O)Nc2cccc(C(=O)N3CCN(c4ccccn4)CC3)c2)cc1	i	56*	105	-3
CCC1=[N+](CC(=O)c2ccc(C)cc2)CCn2cccc21	i	-1	101	x
COc1ccc(CCNS(=O)(=O)c2cn(C)nc2C)cc1OC	i	-3	101	x
COC(=O)C1CCN(CCCOc2ccc(CN3CCN(c4ccc([N+](=O)[O-])cc4)CC3)cc2)CC1	i	84*	100	-10
O=C1CC2(CCN1)CCN(Cc1ccccc1)CC2	i	-6	98	x
SMILES	Myeloid diff 2	Exocytosis inh	ABCB6 inh 2	Exocytosis CP01
CN1CCN(S(=O)C23CC4CC(CC(C4)C2)C3)CC1 (stereo unspecified)	i	-2	103	x
CCCS(=O)(=O)NC(=O)C1(C)CCCN(C(=O)Cc2ccc3ccccc3c2)C1 (stereo unspecified)	i	-3	94	x
COC(=O)c1ccc(N2CCCCC2)c(NC(=O)c2ccco2)c1	i	93*	100	-4
c1ccc2c(NCCc3c[nH]c4ccccc34)c3ccccc3nc2c1	u	72*	89	-5
Cn1c(CO)cnc1S(=O)(=O)Cc1ccc([N+](=O)[O-])cc1	i	0	103	x
O=C1S/C(=C\c2ccc(N3CCOCC3)o2)C(=O)N1Cc1ccc(F)cc1	i	32	325	x
C[C@H](c1ccccc1)N1C[C@H](COCc2ccccc2)Oc2cc(N3CC[C@@H](N(C)C)C3)ccc2S1(=O)=O	i	62*	95	22
COc1ccc(/C=C2/SC(=S)N(NS(=O)(=O)c3ccccc3)C2=O)cc1	i	34	102	x
COc1cc2c(cc1OC)C(CCc1ccccc1)=NCC2	i	63*	102	-12
